PubChem BioAssay AID2391 (Southern Research Specialized Biocontainment Screening …, 2010)
Screen size: about 310,000 compounds; about 410 (0.13%) were called active. Not shown: some 2% with an inconclusive outcome. How the calls were made is not given here. The list is a sample of the results. Entries with a potency or affinity are not part of this list.

assay: RSV antiviral activity via CPE protection, HEp-2 cells, primary 10 µM value included (AID 2391); conditions: RSV-induced CPE inhibition, at 10 µM, stronger effect = higher value

CPE inhibition, inactive:
CCOC(=O)/C(C#N)=C/c1c(N2CCN(C)CC2)nc2c(C)cccn2c1=O 1.42%
COc1ccc(NC(=S)N2CCN(c3ccccc3)CC2)c(OC)c1 3.36%
CC(Sc1n[nH]c(N)n1)C(=O)Nc1ccccc1-c1ccccc1 (centres undefined) -0.4%
CCOC(=O)C1(CCOc2ccccc2)CCN(Cc2cccn2-c2ncccn2)CC1 -2.95%
OCC1(CCOc2ccccc2)CCN(Cc2ccncc2)CC1 -0.49%
COc1cc(OC)c(OC)cc1/C=N/NC(=O)c1cccc(S(=O)(=O)N2CCOCC2)c1 0.2%
Cc1cccc(NC(=O)C2CCN(S(=O)(=O)c3ccc4c(c3)NC(=O)CO4)CC2)c1C 0.6%
O=C(c1cc2cc(Cl)ccc2[nH]1)N1CCN(C(=O)c2ccco2)CC1 1.05%
O=C(O)c1[nH]c2ccc(Cl)cc2c1CC(=O)N1CCN(C(=O)c2ccco2)CC1 0.74%
CCOc1ccc(-c2nnc3ccc(SCC(=O)N4CCCCC4)nn23)cc1 1.74%
CCOc1ccc(CNC(=O)CCCn2nc(C)c3c(C)n(-c4ccc(C)cc4)nc3c2=O)cc1 12.6%
COc1cccc(C(=O)NC(=S)Nc2ccc(Cl)c(C(=O)O)c2)c1 1.26%
Cc1ccc(Nc2c([N+](=O)[O-])cc(C(=O)N3CC(=O)Nc4ccccc43)cc2[N+](=O)[O-])c(C)c1 -0.4%
Cc1cccc(Nc2c([N+](=O)[O-])cc(C(=O)N3CC(=O)Nc4ccccc43)cc2[N+](=O)[O-])c1 3.38%
CCOc1cc(/C=C/c2nc3cc(C)c(C)cc3s2)ccc1OCC(=O)N1CCOCC1 15.4%
Cn1cc(CN2CCCC(CO)(Cc3ccccc3)C2)cn1 (centres undefined) -1.49%
Cc1nn(C)c(Cl)c1CN1CCCC(CO)(Cc2ccccc2)C1 (centres undefined) 62.6%
Cc1nn(C)c(Cl)c1CN1CCCC(CO)(Cc2cccc(Cl)c2)C1 (centres undefined) 68.4%
CCN1CCCC(CO)(Cc2ccccc2)C1 (centres undefined) -0.72%
O=C(COC(=O)c1ccc(F)cc1F)Nc1cccnc1Cl 1.68%
CSc1nc(N)c(NC(=O)c2ccc(Br)o2)c(=O)[nH]1 0.99%
CCOC(=O)c1c(C)[nH]c(C(=O)NCc2ccccn2)c1C -0.66%
COc1ccc(NC(=S)NCCc2c(C)[nH]c3ccc(OC)cc23)cc1 1.21%
COc1ccc(NC(=O)CCn2c(=O)c3cccn3c3ccccc32)c(OC)c1 8.66%
COc1ccc(NC(=O)CCn2c(=O)c3cccn3c3ccccc32)cc1 3.29%
C=CCCCCCCCCC(=O)NN 1.7%
CCc1nnc(NC(=O)Cc2c[nH]c3ccccc23)s1 2.52%
Cc1cnc(NC(=O)Cc2c[nH]c3ccccc23)s1 3.89%
C/C=C(/C)C(=O)Nc1cccc(C2=NOC3(C2)C[C@@H](C(N)=O)N(C(=O)c2ccc(OC)cc2)C3)c1 (some centres undefined) 0.8%
NC(=O)[C@H]1CC2(CC(c3cccc(NC(=O)COc4ccc(Cl)cc4)c3)=NO2)CN1C(=O)c1ccc(Cl)cc1 (some centres undefined) -1.09%
C=C(C)C(=O)Nc1cccc(C2=NOC3(C2)C[C@H](C(N)=O)N(C(=O)c2ccccc2)C3)c1 (some centres undefined) 1.43%
NC(=O)[C@@H]1CC2(CC(c3cccc(NC(=O)COc4ccc(Cl)cc4)c3)=NO2)CN1C(=O)c1ccccc1 (some centres undefined) 15.3%
C=CCn1c(-c2cccn(Cc3ccc(Cl)cc3Cl)c2=O)n[nH]c1=S 8.02%
CCCN1CCOC(CC(=O)Nc2ccc([N+](=O)[O-])cc2)C1=O (centres undefined) -1%
CCOC(=O)C1CCN(C(=O)c2cccc(S(=O)(=O)N3c4ccccc4CC3C)c2)CC1 (centres undefined) 0.5%
O=C(c1cccc(S(=O)(=O)N2CCCC2)c1)N1CCN(c2ncccn2)CC1 1.05%
CC1CN(C(=O)c2cccc(S(=O)(=O)Nc3ccc(Cl)cc3)c2)CC(C)O1 (centres undefined) 4.6%
CCC(OC(=O)c1ccco1)C(=O)NCc1ccc(OC)cc1 (centres undefined) 1.29%
O=C(O)/C(=C\c1cccc(F)c1)c1ccc(S(=O)(=O)N2CCCCC2)s1 3.11%
Cc1ccc2cc(/C=N/NC(=O)[C@H](C)NC(=O)OC(C)(C)C)c(Cl)nc2c1 2.96%
COc1ccc2nc(/C=N/NC(=O)[C@H](CCSC)NC(=O)OC(C)(C)C)ccc2c1 18.6%
CCC(C)[C@H](NC(=O)OC(C)(C)C)C(=O)N/N=C/c1cccc2nccnc12 (some centres undefined) 0.75%
COc1ccc2nc(/C=N/NC(=O)CCCCCNC(=O)OC(C)(C)C)ccc2c1 6.33%
C(=C/c1ccnc2nc(SC/C=C/c3ccccc3)nn12)/c1ccccc1 2.09%
Cc1cccc(CCNC(=O)c2nnc(Cc3ccc(Cl)cc3)o2)c1 2.96%
CNc1cc(C(F)(F)F)nc(-c2ccccn2)n1 -0.28%
COc1cc(OC)cc(C(=O)Nc2cccc3c2CCCC3)c1 -0.47%
C=CCn1c(=O)c2c3c(sc2n2c(Nc4ccccc4)nnc12)CCCC3 13.3%
O=C1OC(CCl)CN1Cc1ccc([N+](=O)[O-])cc1 (centres undefined) 0.81%
Cc1ccc(C)c(NC(=O)CN(C)C(=O)c2ccc(S(=O)(=O)N3CCCCCC3)cc2)c1 0.63%
O=C(CNC(=O)c1ccc(Br)cc1)N=Nc1c(O)[nH]c2ccc([N+](=O)[O-])cc12 6.52%
O=C(N=Nc1c(O)[nH]c2ccc([N+](=O)[O-])cc12)c1ccccc1Cl 3.59%
O=C(O)c1ccccc1N=Nc1c(O)[nH]c2ccc([N+](=O)[O-])cc12 1.41%
Cc1ccccc1NCC(=O)N=Nc1c(O)[nH]c2ccc([N+](=O)[O-])cc12 0.48%
O=C(CNC(=O)c1ccco1)N=Nc1c(O)[nH]c2ccc(Br)cc12 7.48%
Cc1ccc(NCC(=O)N=Nc2c(O)[nH]c3ccc([N+](=O)[O-])cc23)cc1 2.27%
Clc1cnc(N/N=C/c2ccco2)c(Cl)c1 5.1%
O=C(CC1C(=O)NCCN1Cc1ccoc1)NCc1cccc(OC(F)(F)F)c1 (centres undefined) -0.85%
CC(Sc1nnc(CNC(=O)c2ccco2)n1C)C(=O)Nc1nccs1 (centres undefined) -0.02%
CCN(CC(=O)NCc1ccc(F)cc1)C(=O)COc1ccc2ccccc2c1 1.64%
COC(=O)CSc1nnc(CNC(=O)c2ccccc2F)n1-c1ccc(F)cc1 1.47%
CSc1ccc(NC(=O)N2CCC(C(=O)c3ccc(F)cc3)CC2)cc1 8.24%
COc1ccc(S(=O)(=O)N2CCN(C(=O)c3ccc4ccccc4n3)CC2)cc1 3.49%
Cc1cc(C)c(NC(=O)CSc2nnc(CNC(=O)c3ccco3)o2)c(C)c1 -0.65%
Cc1cccc(-c2oc3ccccc3c2C#CCCCCO)c1 3.25%
COc1ccccc1-c1oc2ccccc2c1C#CCCO 3.39%
COc1cc(C2NC(C(=O)O)Cc3c2[nH]c2ccccc32)cc(OC)c1OC (centres undefined) 5.99%
CCC(=O)Nc1nnc(SCC(=O)c2ccc3c(c2)Cc2ccccc2-3)s1 42.4%
CC(=O)Nc1nnc(SCC(=O)c2ccc(F)cc2)s1 1.4%
Cc1c(NC(=S)Nc2ccc(Cl)cc2)c(=O)n(-c2ccccc2)n1C 2.83%
Cc1c(Cl)cccc1NC(=S)NCCN1CCOCC1 1.32%
COc1ccc(C(=O)COc2ccc3c(C)cc(=O)oc3c2)cc1 1.42%
Cc1ccc(-c2nnc3c4ccccc4c(C)nn23)cc1S(=O)(=O)N1CCN(CCO)CC1 8.23%
Cc1ccc(-c2nnc3c4ccccc4c(C)nn23)cc1S(=O)(=O)N1CCN(C)CC1 0.37%
Cc1nn2c(-c3ccc(S(=O)(=O)N4CCN(C)CC4)o3)nnc2c2ccccc12 -1.89%
COc1ccc(-c2nnc3c4ccccc4c(C)nn23)cc1S(=O)(=O)N1CCN(CCO)CC1 -0.91%
Cc1cc(NC(=O)CCC(=O)N(Cc2ccco2)C2(C(=O)NC3CCCC3)CCCCC2C)no1 (centres undefined) 2.17%
O=C(c1ccc(F)cc1)N1C2CCC1CC(O)(c1ccc(F)cc1)C2 (centres undefined) 0.65%
COc1ccc(S(=O)(=O)N2CCCCC2)cc1C(=O)N1CCCCCC1 1.11%
CC1Cc2ccccc2N1C(=O)COC(=O)c1ccc(Br)o1 (centres undefined) -0.89%
Cc1ccc(NC(=S)N2CCC(O)CC2)c(C)c1 3.11%
Cc1cccc(C)c1NC(=O)CN(C)CC(=O)c1c(N)n(Cc2ccccc2)c(=O)n(C)c1=O 0.19%
Cc1ccc2nc(C)cc(C(=O)OCC(=O)Nc3c(C)n(C)n(-c4ccccc4)c3=O)c2c1 2.74%
Cc1c(NC(=O)COC(=O)c2cc(-c3cccc4ccccc34)nc3ccccc23)c(=O)n(-c2ccccc2)n1C 1.88%
COc1ccc(/C=N/NC(=O)Cc2ccc(Cl)cc2)cc1OC 1.07%
CN(C)c1ccc(NC2=C(Cl)C(=O)c3ccccc3C2=O)cc1 -2.87%
COc1ccc(NC2=C(NC(C)=O)C(=O)c3ccccc3C2=O)cc1 -0.06%
CCC1=NN2C(=N)/C(=C\c3cccn3-c3ccc(C)cc3C)C(=O)N=C2S1 16.1%
CCC1=NN2C(=N)/C(=C\c3cccn3-c3ccc(C)c(C)c3)C(=O)N=C2S1 15.3%
